Experimental data: the antibiotic and cytotoxicity screens of Wong et al. (2023)
In all, about 39,000 compounds went through this assay and about 1,500 (3.8%) were called active. This excerpt belongs to a sample that is enriched for actives.

System: HSkMC (human skeletal muscle cells)
Test: cytotoxicity call (relative viability < 0.9)
Conditions: 10 µM

Row | SMILES | cytotoxicity call
1 | COc1ccc(NC(=O)Nc2ccc3c(c2)C(=O)N([C@@H](C)CO)C[C@H](C)[C@@H](CN(C)C(=O)Nc2ccc(F)cc2)OCCCC[C@H](C)O3)cc1 | inactive
2 | CC(C)CC#Cc1ccc2c(c1)O[C@@H](CN(C)C(=O)Cc1cccnc1)[C@H](C)CN([C@@H](C)CO)S2(=O)=O | inactive
3 | COc1ccc(S(=O)(=O)Nc2ccc3c(c2)C(=O)N([C@H](C)CO)C[C@H](C)[C@H](CN(C)Cc2ccc(Oc4ccccc4)cc2)O3)cc1 | inactive
4 | C[C@H]1CCCCO[C@H](CN(C)S(=O)(=O)c2cn(C)cn2)[C@@H](C)CN([C@@H](C)CO)C(=O)c2cc(NC(=O)Nc3ccc(C(F)(F)F)cc3)ccc2O1 | inactive
5 | COc1ccc(NC(=O)Nc2ccc3c(c2)C(=O)N([C@H](C)CO)C[C@H](C)[C@H](CN(C)Cc2ccc(C(=O)Nc4ccccc4N)cc2)OCCCC[C@@H](C)O3)cc1 | inactive
6 | CCCC#Cc1ccc2c(c1)O[C@@H](CN(C)Cc1ccc3c(c1)OCO3)[C@@H](C)CN([C@@H](C)CO)S2(=O)=O | inactive
7 | C[C@H](CO)N1C[C@H](C)[C@@H](CN(C)C(=O)Nc2ccccc2)Oc2ccc(NC(=O)CCCCCC(=O)Nc3ccccc3N)cc2C1=O | inactive
8 | C[C@H](CO)N1C[C@H](C)[C@H](CN(C)S(=O)(=O)c2ccccc2)Oc2c(NC(=O)C3CCOCC3)cccc2C1=O | inactive
9 | Cc1ccc(S(=O)(=O)Nc2ccc3c(c2)C(=O)N([C@@H](C)CO)C[C@@H](C)[C@H](CN(C)Cc2ccc(Cl)c(Cl)c2)O3)cc1 | inactive
10 | C#CCN([C@H](/C=C/C1CC1)[C@@H](O)Cc1ccccc1)[C@@H](Cc1ccc(-n2cc(CCC(=O)NO)nn2)cc1)C(=O)OC | inactive
11 | COc1ccc(NC(=O)Nc2ccc3c(c2)CC(=O)N([C@H](C)CO)C[C@H](C)[C@@H](CN(C)Cc2ccc(C(F)(F)F)cc2)O3)cc1 | inactive
12 | C[C@@H]1CN([C@H](C)CO)C(=O)Cc2cc(NS(=O)(=O)c3ccc(F)cc3)ccc2O[C@H]1CN(C)Cc1ccc(-c2ccccc2)cc1 | active
13 | COc1ccc(NC(=O)Nc2ccc3c(c2)C(=O)N([C@@H](C)CO)C[C@H](C)[C@H](CN(C)C(=O)NC2CCCCC2)OCCCC[C@H](C)O3)cc1 | inactive
14 | CCC(=O)NC[C@H](Cc1ccc(OCCc2nc(-c3ccccc3)oc2C)cc1)N/C(C)=C\C(=O)c1ccc(C(F)(F)F)cc1 | active
15 | C[C@@H]1CC[C@@]2(OC1)O[C@H]1C[C@H]3[C@H]4C[C@@H](O)[C@H]5C[C@@H](O[C@@H]6O[C@H](CO)[C@H](O[C@@H]7O[C@H](CO)[C@@H](O)[C@H](O[C@@H]8OC[C@@H](O)[C@H](O)[C@H]8O)[C@H]7O[C@@H]7O[C@H](CO)[C@@H](O[C@@H]8O[C@H](CO)[C@@H](O)[C@H](O)[C@H]8O)[C@H](O)[C@H]7O)[C@H](O)[C@H]6O)[C@H](O)C[C@]5(C)[C@@H]4CC[C@]3(C)[C@H]1[C@@H]2C | active
16 | C[C@H]1CN([C@@H](C)CO)C(=O)CCCn2nncc2CO[C@@H]1CN(C)S(=O)(=O)c1ccc(-n2cccn2)cc1 | inactive
17 | C[C@H]1CN([C@@H](C)CO)C(=O)c2cccc(NC(=O)c3nc4ccccc4s3)c2O[C@@H]1CN(C)Cc1ccc(C(F)(F)F)cc1 | active
18 | COc1ccc(CN(C)C[C@H]2OCCCC[C@@H](C)Oc3ccc(NC(=O)Nc4cccc5ccccc45)cc3C(=O)N([C@H](C)CO)C[C@@H]2C)cc1 | active
19 | C[C@@H]1CCCCO[C@@H](CN(C)S(=O)(=O)c2ccc(F)cc2)[C@H](C)CN([C@H](C)CO)C(=O)c2cc(NC(=O)Nc3ccc4c(c3)OCO4)ccc2O1 | inactive
20 | C[C@H](CO)N1C[C@H](C)[C@@H](CN(C)Cc2ccc(C(=O)O)cc2)Oc2ccc(NC(=O)Nc3ccc(C(F)(F)F)cc3)cc2CC1=O | inactive
21 | C[C@@H]1CCCCO[C@H](CN(C)Cc2ccc(Cl)c(Cl)c2)[C@H](C)CN([C@@H](C)CO)C(=O)c2cc(NS(=O)(=O)c3ccc(F)cc3)ccc2O1 | active
22 | C[C@@H]1CN([C@@H](C)CO)C(=O)c2cccc(NS(=O)(=O)c3cn(C)cn3)c2O[C@@H]1CN(C)C(=O)NC1CCCCC1 | inactive

Row | SMILES | cytotoxicity call
23 | CCC(=O)N1C[C@]2(C1)CN([C@@H](CO)c1[nH]c3cc(ccc3c12)OC)S(=O)(=O)C | inactive
24 | Cc1ccc(S(=O)(=O)Nc2ccc3c(c2)C(=O)N([C@@H](C)CO)C[C@H](C)[C@H](CN(C)Cc2ccc(C(F)(F)F)cc2)OCCCC[C@H](C)O3)cc1 | inactive
25 | COCCNC(=O)C[C@@H]1CC[C@@H](NS(=O)(=O)c2ccc(C)cc2)[C@H](CO)O1 | inactive
26 | CN(C)CC(=O)N[C@@H]1CC[C@@H](CC(=O)NCCN2CCCCC2)O[C@H]1CO | inactive
27 | CCNC(=O)C[C@@H]1C=C[C@@H](NC(=O)C2CC2)[C@@H](CO)O1 | inactive
28 | CCCC[C@@H](C)/C=C(C)/C=C(\C)C(=O)NC1=C[C@@](O)(/C=C/C=C/C=C/C(=O)NC2C(=O)CCC2=O)[C@@H]2O[C@@H]2C1=O | active
29 | CCOC(=O)[C@H]1C/C=C/C[C@H](C(=O)OCC)C(=O)O[C@H]2[C@@H](OC)O[C@H](CO)[C@@H](OC(=O)Nc3cccc(F)c3)[C@@H]2OC1=O | active
30 | C[C@@H]1CN([C@H](C)CO)C(=O)c2cc(NC(=O)NC3CCCCC3)ccc2O[C@H]1CN(C)Cc1ccc(Oc2ccccc2)cc1 | inactive
31 | O=C(NC1CCCCC1)N1c2ccccc2C=Cc2ccccc21 | inactive
32 | O=C(O)[C@]1(O)C[C@@H](O)[C@@H](O)[C@H](O)C1 | inactive
33 | C[C@@H]1CCCCO[C@H](CN(C)C(=O)Nc2cccc3ccccc23)[C@H](C)CN([C@H](C)CO)C(=O)c2cc(NS(=O)(=O)c3cn(C)cn3)ccc2O1 | active
34 | C[C@@H]1CCCCO[C@@H](CN(C)C(=O)Nc2ccc(F)cc2)[C@@H](C)CN([C@H](C)CO)C(=O)c2cc(NC(=O)CCCN(C)C)ccc2O1 | inactive
35 | C[C@@H]1CN([C@@H](C)CO)S(=O)(=O)c2ccc(Br)cc2O[C@H]1CN(C)C(=O)c1ccncc1 | inactive
36 | C[C@H]1CN([C@@H](C)CO)C(=O)c2cc(C#Cc3ccccn3)cnc2O[C@@H]1CN(C)C(=O)c1cnccn1 | inactive
37 | CC(C)NC(=O)N(C)C[C@@H]1Oc2ccc(NS(=O)(=O)c3cn(C)cn3)cc2CC(=O)N([C@H](C)CO)C[C@@H]1C | inactive
38 | CN(C)CCCNC(=O)[C@@H]1[C@@H](CO)[C@@H]2Cn3c(ccc(-c4cccc(C(=O)N(C)C)c4)c3=O)[C@H]1N2 | inactive
39 | C[C@H]1CN([C@@H](C)CO)C(=O)c2cc(NC(=O)Cc3cn(C)c4ccccc34)ccc2O[C@@H]1CN(C)C(=O)Nc1cccc2ccccc12 | inactive
40 | C[C@H]1CCCCO[C@H](CN(C)S(=O)(=O)c2ccc(Cl)cc2)[C@@H](C)CN([C@@H](C)CO)C(=O)c2cc(NS(=O)(=O)c3ccc(Cl)cc3)ccc2O1 | inactive
41 | C[C@H]1CN([C@@H](C)CO)C(=O)c2cccc(NS(=O)(=O)c3cn(C)cn3)c2O[C@H]1CN(C)S(=O)(=O)c1cccs1 | inactive
42 | C[C@H]1CN([C@@H](C)CO)C(=O)c2cccc(NC(=O)Nc3ccc(C(F)(F)F)cc3)c2O[C@H]1CN(C)Cc1ccc(Oc2ccccc2)cc1 | active
43 | COc1ccc(C#Cc2ccc3c(c2)[C@]2(C(=O)N3)[C@H](C(=O)Nc3nc4ccccc4s3)[C@H]3C(=O)O[C@H](c4ccccc4)[C@H](c4ccccc4)N3[C@@H]2c2ccc(O)cc2)cc1 | inactive
44 | C[C@H](CO)N1C[C@H](C)[C@@H](CN(C)S(=O)(=O)c2ccc(Cl)cc2)Oc2c(NS(C)(=O)=O)cccc2C1=O | inactive

Row | SMILES | cytotoxicity call
45 | C[C@H](CO)N1C[C@H](C)[C@H](CN(C)CC2CC2)OCCCC[C@H](C)Oc2ccc(NS(=O)(=O)c3ccc(Cl)cc3)cc2C1=O | inactive
46 | COc1ccc(NC(=O)Nc2ccc3c(c2)C(=O)N([C@@H](C)CO)C[C@@H](C)[C@@H](CN(C)C(=O)Nc2ccc4c(c2)OCO4)OCCCC[C@@H](C)O3)cc1 | inactive
47 | CC(C)N1CCOC[C@@]2(C1)CN(S(C)(=O)=O)CCO2 | inactive
48 | COc1ccc(CN(C)C[C@@H]2OCCCC[C@H](C)Oc3ccc(NC(=O)CCC(F)(F)F)cc3C(=O)N([C@@H](C)CO)C[C@@H]2C)cc1 | inactive
49 | C[C@@H]1CN([C@H](C)CO)C(=O)c2cc(NC(=O)Nc3ccc(C(F)(F)F)cc3)ccc2O[C@H]1CN(C)C(=O)NC1CCCCC1 | inactive
50 | Cc1noc(C)c1NC(=O)Nc1cccc2c1O[C@H](CN(C)Cc1ccc(Oc3ccccc3)cc1)[C@@H](C)CN([C@@H](C)CO)C2=O | inactive
51 | C[C@H](CO)N1C[C@H](C)[C@H](CN(C)S(=O)(=O)c2cccs2)Oc2ccc(NS(=O)(=O)c3cn(C)cn3)cc2C1=O | inactive
52 | COc1ccc(CN(C)C[C@@H]2OCCCC[C@H](C)Oc3ccc(NS(=O)(=O)c4ccc(Cl)cc4)cc3C(=O)N([C@H](C)CO)C[C@H]2C)cc1 | inactive
53 | Cc1noc(C)c1S(=O)(=O)N(C)C[C@H]1Oc2ccc(NC(=O)Cc3cn(C)c4ccccc34)cc2CC(=O)N([C@H](C)CO)C[C@@H]1C | inactive
54 | C#CC1(O)CCC2C3CCC4=CCCCC4C3C(=C)CC21CC (stereo not given) | inactive
55 | COc1ccc(NC(=O)Nc2cccc3c2O[C@@H](CN(C)Cc2ccc(-c4ccccc4)cc2)[C@H](C)CN([C@@H](C)CO)C3=O)cc1 | inactive
56 | COc1cc(C=CC(=O)N2CCCCCCC2)cc(OC)c1OC | inactive
57 | C[C@@H]1CN([C@H](C)CO)C(=O)Cc2cc(NS(=O)(=O)c3ccc(F)cc3)ccc2O[C@@H]1CN(C)Cc1ccc(Oc2ccccc2)cc1 | active
58 | C[C@@H]1CCCCO[C@H](CN(C)Cc2ccncc2)[C@H](C)CN([C@@H](C)CO)C(=O)c2cc(NC(=O)Nc3ccc(F)cc3)ccc2O1 | inactive
59 | C[C@H]1CN([C@@H](C)CO)C(=O)Cc2cc(NC(=O)Nc3ccc(F)cc3)ccc2O[C@@H]1CN(C)CC1CCCCC1 | inactive
60 | Cc1ccc(S(=O)(=O)Nc2ccc3c(c2)C(=O)N([C@H](C)CO)C[C@H](C)[C@@H](CN(C)Cc2ccc(C(F)(F)F)cc2)OCCCC[C@@H](C)O3)cc1 | inactive
61 | COc1ccc2[nH]c(=O)[nH]c(=O)c2c1 | inactive
62 | COc1ccc(NC(=O)N(C)C[C@H]2Oc3ccc(NC(=O)Nc4cccc5ccccc45)cc3C(=O)N([C@@H](C)CO)C[C@H]2C)cc1 | inactive
63 | C[C@@H]1CN([C@H](C)CO)C(=O)c2cccc(NC(=O)Nc3ccc(C(F)(F)F)cc3)c2O[C@@H]1CN(C)C(=O)Nc1cccc2ccccc12 | active
64 | N[C@@H]1CC[C@@H](c2ccc(Cl)c(Cl)c2)c2ccccc21 | active
65 | COc1ccc2c3c([nH]c2c1)[C@H](CO)N(CC1CCCCC1)C[C@]13CN(C1)C(=O)Nc1cccc(c1)F | inactive
